Drawing on PubChem BioAssay AID1626 (SRMLSC, 2009), this text covers inhibition for 27 compounds.

Molecules are shown by their SMILES. The whole screen tested about 220,000 compounds, of which about 2,000 (0.91%) were called active. Another 2% or so got no clear call; they are omitted. Only a sample is shown. Results with a measured potency or affinity are listed apart. Values without a mark were called inactive. Rule as the data show it: inconclusive = inhibition above about 80% without an active follow-up result; inactive = below that; test concentration not stated here.

The nature of this assay: M. tuberculosis H37Rv growth inhibitors, H37Rv strain (AID 1626).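 Also: bacteria incubated seven days before Alamar blue readout; 0% = bacteria only wells and 100% = bacteria with antibiotic wells.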 The settings on record: stronger effect = higher value, concentration not given here.
In the case of `COc1ccc(CNC(=O)CS(=O)Cc2nc(-c3ccccc3C)oc2C)cc1` (configuration not stated), the inhibition is 7.5%.

For the compound `COc1ccc(/C=N/NC(=O)c2ccc(CN3c4cccc5cccc(c45)S3(=O)=O)cc2)cc1`, the inhibition was 0.99%.

Take `CCOC(=O)c1sc(NC(=O)CCCCl)nc1C`: the inhibition was 6.92%.

In the case of `CC(C)Cn1c(N)c(C(=O)COC(=O)C2CCCCC2)c(=O)n(C)c1=O`, the inhibition was -2.8%.

Take `Cc1cc(NC(=O)COC(=O)c2ccc(S(=O)(=O)N3CCCC3)cc2)no1`: the inhibition was 5.16%.

`CN(c1ccccc1C(=O)NC1CC2CCC1C2)S(=O)(=O)c1ccccc1` (configuration not stated): the inhibition was 5.72%.

On to `CC1CCCC/C1=N\NC(=S)Nc1cccnc1` (configuration not stated), for which the inhibition was -2.62%.

Turning to `COc1ccccc1CNC(=O)CN(C)CC(=O)Nc1cccc(F)c1`, the inhibition was -0.48%.

Turning to `COc1ccc(NC(=O)CN(C)CC(=O)Nc2ccccc2SC)cc1Cl`, the inhibition is -0.42%.

In the case of `CCCCOc1ccc(C(C)NC(=O)C2CCCN(S(=O)(=O)CC)C2)cc1` (configuration not stated), the inhibition is -2.95%.

For `CCC(=NCCO)c1c(O)n(C2CCCCC2)c(=O)[nH]c1=O`, the inhibition was 3.46%.

`CCOC(=O)c1cnc2ccc(C(=O)OC)cc2c1Nc1ccc(C(=O)O)cc1`: the inhibition was -2.69%.

Turning to `CCOC(=O)c1cnc2ccc(C)cc2c1Nc1ccc(N2CCOCC2)cc1`, the inhibition is 0.42%.

Take `O=C(O)c1cc(-n2cccc2)ccc1N1CCOCC1`: the inhibition is -4.7%.

As to `COc1ccccc1NC(=S)NC1CCCCCC1`, the inhibition is -4.57%.

For `CN(C)/C=C(/C(=O)c1ccccc1)n1cncn1`, the inhibition is -12.5%.

As to `Cc1nn(C)c(C)c1/C=C(/C(=O)C(C)(C)C)n1cncn1`, the inhibition is -5.89%.

Consider `Cc1cccc(Sc2c([N+](=O)[O-])ncn2C)c1`, for which the inhibition is 4.79%.

As for `CCS(=O)(=O)c1c([N+](=O)[O-])ncn1C`, the inhibition is 76.2%.

On to `Cn1cnc([N+](=O)[O-])c1Oc1ccc2ccccc2c1`, for which the inhibition is 13.9%.

Consider `Cn1cnc([N+](=O)[O-])c1Cl`, for which the inhibition is 0.19%.

For `Cc1cccc(C(=O)N=c2c(C#N)cc3c(=O)n4cccc(C)c4nc3n2Cc2ccco2)c1`, the inhibition is -8.85%.

In the case of `CCN(C(=O)COC(=O)c1cc(S(=O)(=O)Nc2c(C)n(C)n(-c3ccccc3)c2=O)ccc1Cl)C1CCCCC1`, the inhibition is -3.86%.

In the case of `Cc1cccc(NC(=O)CCOc2ccccc2)c1`, the inhibition is -1.8%.

In the case of `Cc1cc(C)n(-c2nc(-c3ccccc3)cs2)n1`, the inhibition was 4.34%.

Consider `O=C(CNC(=O)c1ccco1)OCc1ccc(C(=O)c2ccccc2)cc1`, for which the inhibition was 3.51%.

Take `Cc1ccc(C)c(CSCC(=O)NCc2cccs2)c1`: the inhibition was -7.19%.
